HCMV antiviral: qHTS Assay for inhibitors of the human cytomegalovirus (HCMV) | 410,000 compounds, 4.5% hits | activity change, negative = inhibition, % at 57.5 µM | HFF cells, HCMV-luciferase reporter, 72 h; active compounds read low; in the data active = activity change below about -60%; inconclusive = no clear call, values can overlap the other calls; inactive = above about -39%
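Two-dose cell screen: HFF monolayers treated with compounds and infected with luciferase-expressing HCMV at 1 PFU/cell, 72 h at 37C, then lysed for luciferase measurement.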
FMDV antiviral: High Throughput Screening for Foot and Mouth Disease Virus Antivirals | Potency, µM (titrated, usually from 57.9 µM), hits mostly inhibitors | AID 1159524, 2015 | 410,000 compounds, 1.2% hits | FMDV antiviral cell-based qHTS; calls by dose curve; tested in HEK293T cells; also: read-out not given here; nearly all actives have a fitted effect of over 45% in size
Vaccinia Venus: qHTS for Stage-Specific Inhibitors of Vaccinia Orthopoxvirus: Venus Reporter Primary qHTS. Vaccinia virus Venus reporter expression, fluorescence. AID 720580, 2013. 330,000 compounds, 0.46% hits. Potency, µM (top dose mostly 36.5 µM), actives largely listed as inhibitors; calls by dose curve; tested in A549 cells; also: nearly all actives have a fitted effect of over 30% in size
Vaccinia mCherry: qHTS for Stage-Specific Inhibitors of Vaccinia Orthopoxvirus: mCherry Reporter Primary qHTS | 310,000 compounds, 0.63% hits | Vaccinia virus mCherry reporter infection, fluorescence | Potency, µM (titrated, usually from 36.5 µM), most hits filed as inhibitors | AID 720579, 2013; calls by dose curve; tested in A549 cells; also: nearly all actives have a fitted effect of over 35% in size
MARV entry inh: qHTS for inhibitors of binding or entry into cells for Marburg Virus; Marburg virus pseudotyped entry inhibition, cell reporter; Potency, µM (series often up to 37.8 µM), usual class: inhibitors; 300,000 compounds, 1.8% hits; calls by dose curve; tested in HEK293 cells
Lassa entry inh: qHTS for Inhibitors of binding or entry into cells for Lassa Virus; Lassa virus pseudotype entry inhibition, cell reporter; Potency, µM (top dose mostly 37.9 µM), most hits filed as inhibitors; 300,000 compounds, 1.2% hits; AID 540256, 2011; calls by dose curve; tested in HEK293 cells; also: nearly all actives have a fitted effect of over 50% in size
Large screens that a line does not name were inactive; ! = a repeat was not active. An excerpt weighted towards active compounds, which were near 6.5% of everything screened.

O=S(Cc1ccc(Cl)cc1)CC(O)(c1ccccc1)c1ccccc1 (stereo not given)	none (no result: Vaccinia Venus, Vaccinia mCherry)
CCOc1ccc(S(=O)(=O)N2CCN(S(=O)(=O)c3ccc(C(C)=O)cc3)CC2)cc1	none
O=C(Nc1ccccc1)N(C1=NCCCCS1)c1cccc2ccccc12	none (no result: Vaccinia Venus, Vaccinia mCherry)
CCC(C)c1ccccc1OCCOCCN1CCCC1 (stereo not given)	MARV entry inh inconclusive, Lassa entry inh 18µM
c1ccc(Nc2nc(N3CCOCC3)nc(N3CCOCC3)n2)cc1	FMDV antiviral inconclusive, Vaccinia Venus inconclusive, MARV entry inh inconclusive (no result: Vaccinia mCherry)
CN(C)c1ccc(C2=Cc3ccccc3C2)cc1	none (no result: HCMV antiviral, FMDV antiviral, MARV entry inh, Lassa entry inh)
CCOc1ccc(-c2noc(CSc3nnc(-c4ccccc4)n3-c3ccccc3)n2)cc1	FMDV antiviral inconclusive
Cc1ccc(-c2csc(N3CCC(NS(=O)(=O)c4ccc5c(c4)OCCO5)CC3)n2)cc1	HCMV antiviral -85, FMDV antiviral inconclusive, Vaccinia Venus 8.9µM, Vaccinia mCherry inconclusive, MARV entry inh inconclusive, Lassa entry inh inconclusive
CCc1c(C)nc2ncnn2c1NCCc1ccccc1	FMDV antiviral inconclusive, MARV entry inh inconclusive (no result: Vaccinia Venus, Vaccinia mCherry)
Cc1ccc(OCCn2cnc3c2c(=O)n(C)c(=O)n3C)cc1	HCMV antiviral -76, FMDV antiviral inconclusive
Cc1nnc(NC(=O)CSc2nc3ccccc3o2)s1	none (no result: FMDV antiviral)
O=C(NNC(=O)c1ccc2ccccc2c1)c1ccc(Cl)c(Cl)c1	Vaccinia mCherry inconclusive
Cn1cc(SCC(=O)Nc2ccc3c(c2)OCO3)c2ccccc21	none (no result: MARV entry inh, Lassa entry inh)
CCn1c(-c2cccc(OC)c2)nc2cc(NC(C)=O)cc(C(=O)N(C)CC3COCCO3)c21 (stereo not given)	none (no result: HCMV antiviral, MARV entry inh, Lassa entry inh)
O=C(/C=C/c1ccccc1)CC(O)(c1ccccc1)C(F)(F)F (stereo not given)	HCMV antiviral -102.4, MARV entry inh inconclusive, Lassa entry inh inconclusive (no result: FMDV antiviral)
CN(C)c1nc(N/N=C/c2ccccc2O)nc(Nc2ccc(F)cc2)n1	HCMV antiviral inconclusive, FMDV antiviral inconclusive, Vaccinia Venus inconclusive, Vaccinia mCherry 7.9µM, MARV entry inh inconclusive, Lassa entry inh inconclusive
COc1cc(/C=C/[N+](=O)[O-])ccc1OC(=O)c1cc2ccccc2oc1=O	HCMV antiviral -72.3
CS(=O)(=O)Nc1ccc(-c2cnc3cccnn23)cc1	HCMV antiviral -64 (no result: MARV entry inh, Lassa entry inh)
Cc1ccc(Cl)cc1NC(=O)N1CCC2(CC1)Oc1ccccc1C(=O)N2Cc1ccccc1F	none (no result: Lassa entry inh)
COc1cc2ccccc2cc1C(=O)N1CCN(c2nc3ccc(F)cc3s2)CC1	HCMV antiviral -64.4, FMDV antiviral inconclusive (no result: MARV entry inh)
CC(=O)N(c1ccccc1)C1CC(C)N(C(=O)c2ccccc2)c2ccccc21 (stereo not given)	FMDV antiviral inconclusive, MARV entry inh inconclusive
CCOCc1cc(CN2CCN(c3ccccc3OC)CC2)c(O)c2ncccc12	HCMV antiviral -98, Vaccinia mCherry 13µM, MARV entry inh inconclusive, Lassa entry inh inconclusive
CC(=O)O[C@]1(C(C)=O)CC[C@H]2[C@@H]3C=C(Cl)C4=CC(=O)[C@@H]5C[C@@H]5[C@]4(C)[C@H]3CC[C@@]21C	HCMV antiviral -90!, FMDV antiviral inconclusive, Vaccinia Venus inconclusive, Vaccinia mCherry inconclusive, MARV entry inh inconclusive, Lassa entry inh 16µM
Cc1cccc(Nc2nc(N)c([N+](=O)[O-])c(NCc3ccccc3)n2)c1	HCMV antiviral -94, Vaccinia Venus inconclusive, Vaccinia mCherry inconclusive, MARV entry inh inconclusive, Lassa entry inh inconclusive
COc1cccc(C(=O)CN2CCN(S(=O)(=O)c3ccc(Cl)cc3)CC2)c1	none (no result: MARV entry inh)
CCc1sc(-c2cc3cccc(OC)c3oc2=O)nc1-c1ccccc1	none (no result: HCMV antiviral, FMDV antiviral, MARV entry inh, Lassa entry inh)
OC1(c2ccc3c(c2)CN(Cc2ccccn2)CCO3)CCN(c2ccccc2F)CC1	none (no result: HCMV antiviral, MARV entry inh, Lassa entry inh)
COc1ccc(CNC(=O)c2cc3ccccn3n2)c(OC)c1	none (no result: MARV entry inh)
Cc1ccc(NC(=O)C2CC(=O)N(CCc3ccccc3)C2)cc1Cl (stereo not given)	none (no result: Vaccinia Venus, Vaccinia mCherry, MARV entry inh, Lassa entry inh)
Cc1ccc(-n2ncc3c(N4CCC(C)CC4)ncnc32)cc1C	none (no result: MARV entry inh)
COc1ccccc1-n1cc(-c2ccccc2)c2c(=S)nc[nH]c21	HCMV antiviral -69 (no result: Vaccinia Venus, Vaccinia mCherry, MARV entry inh, Lassa entry inh)
CO[C@H]1[C@H](NC(=O)c2ccco2)c2ccccc2C12CCN(Cc1cc(Cl)ccc1O)CC2	Vaccinia mCherry inconclusive (no result: HCMV antiviral, MARV entry inh, Lassa entry inh)
CCCCn1c2c(c(=N)c3c1CCC3)CCC2	HCMV antiviral -89, FMDV antiviral inconclusive, Vaccinia Venus inconclusive, MARV entry inh inconclusive, Lassa entry inh inconclusive (no result: Vaccinia mCherry)

Source: PubChem
